From PubChem BioAssay (NCATS)
Values joined by “and” are separate entries in the source; they are usually repeats but may differ in a detail not shown here. Equal values may be shown once. Inconclusive results are not listed. Some structures have more than one record in an assay (separate samples or runs), and their calls can disagree. Active and inactive are the calls of the source. Unless noted, calls come from the whole dose curve; as a rule, active = well fitted curve in the direction sought with a large enough effect; inconclusive = small, poorly fitted or top-dose-only effect, or another doubt; inactive = no such curve, though single readings can be large; an effect the other way counts as inactive or inconclusive.

Experiments:
[1] = target: 3',5'-cyclic-AMP phosphodiesterase 4B (Homo sapiens) (UniProt Q07343); assay: qHTS Assay for Inhibitors of PDE-IV (AID 607; active = well fitted activation curve with a large enough effect in the main read-out, with a control signal flat, not every such curve was filed as active)
Sequence of 3',5'-cyclic-AMP phosphodiesterase 4B (Homo sapiens) (Q07343 whole entry, looked up): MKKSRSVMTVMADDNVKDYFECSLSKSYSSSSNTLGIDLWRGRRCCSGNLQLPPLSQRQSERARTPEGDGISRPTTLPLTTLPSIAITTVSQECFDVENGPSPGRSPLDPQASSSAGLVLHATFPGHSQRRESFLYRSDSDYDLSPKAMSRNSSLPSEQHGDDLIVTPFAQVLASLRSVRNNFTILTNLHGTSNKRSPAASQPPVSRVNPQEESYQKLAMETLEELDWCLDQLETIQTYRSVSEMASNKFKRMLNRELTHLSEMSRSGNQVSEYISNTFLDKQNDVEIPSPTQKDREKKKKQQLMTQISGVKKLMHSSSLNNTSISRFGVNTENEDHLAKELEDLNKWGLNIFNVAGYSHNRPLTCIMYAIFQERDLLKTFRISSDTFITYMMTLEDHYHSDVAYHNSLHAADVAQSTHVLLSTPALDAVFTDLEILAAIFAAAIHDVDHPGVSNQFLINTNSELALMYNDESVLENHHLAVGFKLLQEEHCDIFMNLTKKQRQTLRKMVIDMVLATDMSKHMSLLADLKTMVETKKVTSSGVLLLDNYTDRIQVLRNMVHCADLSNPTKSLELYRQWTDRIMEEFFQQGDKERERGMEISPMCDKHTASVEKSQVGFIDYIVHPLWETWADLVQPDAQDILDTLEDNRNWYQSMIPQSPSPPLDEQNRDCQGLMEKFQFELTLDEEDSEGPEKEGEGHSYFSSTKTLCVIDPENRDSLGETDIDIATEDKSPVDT
Outline: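 The readout is membrane depolarisation from a cAMP-sensing CNG channel, detected with a potential dye at ex 535/em 590. Cells were HEK293-derived (endogenous PDE-IV) at 1000 cells/well, titrated up to 22.9 uM final.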

[2] = target: Guanine nucleotide-binding protein G(i) subunit alpha-1 (Homo sapiens) (UniProt P63096); assay: qHTS Assay for Inhibitors of RGS12 GoLoco Motif Activity (Green Fluorophore) (AID 879);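 note: negative values mean loss of peptide binding seen as reduced polarization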
Sequence of Guanine nucleotide-binding protein G(i) subunit alpha-1 (Homo sapiens) (P63096 whole entry, looked up): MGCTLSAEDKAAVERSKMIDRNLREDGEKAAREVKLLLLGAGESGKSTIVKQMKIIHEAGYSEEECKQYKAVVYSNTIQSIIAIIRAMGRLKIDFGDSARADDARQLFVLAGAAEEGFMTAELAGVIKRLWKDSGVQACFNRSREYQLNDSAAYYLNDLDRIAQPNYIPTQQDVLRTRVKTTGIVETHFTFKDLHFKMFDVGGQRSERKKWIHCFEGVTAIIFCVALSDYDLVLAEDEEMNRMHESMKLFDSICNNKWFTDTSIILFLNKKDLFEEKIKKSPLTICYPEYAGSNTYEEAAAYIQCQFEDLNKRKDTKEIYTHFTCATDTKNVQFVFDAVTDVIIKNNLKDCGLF
Outline: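 Fluorescence polarization assay: 50 nM Gαi1 with 10 nM FITC-labeled RGS12 GoLoco peptide in 10 mM Tris pH 7.5, 150 mM NaCl, 0.1 mM GDP, 0.05% NP40, 10 min at room temperature with compound.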

[3] = target: Cytochrome P450 2C9 (Homo sapiens) (UniProt P11712); assay: qHTS Assay for Inhibitors and Substrates of Cytochrome P450 2C9 (AID 883); note: nearly all actives have a fitted effect of over 60% in size; note: potency is the fitted concentration of half-maximal effect
Sequence of Cytochrome P450 2C9 (Homo sapiens) (P11712 whole entry, looked up): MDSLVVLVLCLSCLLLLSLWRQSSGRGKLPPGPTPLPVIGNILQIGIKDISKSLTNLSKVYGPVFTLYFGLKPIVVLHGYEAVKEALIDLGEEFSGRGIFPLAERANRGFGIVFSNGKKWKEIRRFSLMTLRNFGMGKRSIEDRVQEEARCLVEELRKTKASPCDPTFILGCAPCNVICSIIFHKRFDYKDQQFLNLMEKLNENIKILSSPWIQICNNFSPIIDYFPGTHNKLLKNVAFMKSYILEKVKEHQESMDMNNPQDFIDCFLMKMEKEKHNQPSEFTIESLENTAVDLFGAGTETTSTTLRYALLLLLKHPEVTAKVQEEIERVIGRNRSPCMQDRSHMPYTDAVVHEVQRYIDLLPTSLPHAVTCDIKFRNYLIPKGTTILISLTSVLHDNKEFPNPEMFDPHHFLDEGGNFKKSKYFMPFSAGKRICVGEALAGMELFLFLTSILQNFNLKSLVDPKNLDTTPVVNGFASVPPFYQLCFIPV
Outline: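 Luminescent read-out of deoxyluciferin hydroxylation, normalized to 57uM sulphaphenazole (AC100). Reaction: 10nM enzyme, 100uM Luciferin-H (equal to KM), 25mM KPO4, 10 min compound preincubation, then 60 min with NADPH regeneration, both at 37C.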

[4] = target: Cytochrome P450 3A4 (Homo sapiens) (UniProt P08684); assay: qHTS Assay for Inhibitors and Substrates of Cytochrome P450 3A4 (AID 884); note: series mostly up to about 57 µM; nearly all actives have a fitted effect of over 50% in size
Sequence of Cytochrome P450 3A4 (Homo sapiens) (P08684 whole entry, looked up): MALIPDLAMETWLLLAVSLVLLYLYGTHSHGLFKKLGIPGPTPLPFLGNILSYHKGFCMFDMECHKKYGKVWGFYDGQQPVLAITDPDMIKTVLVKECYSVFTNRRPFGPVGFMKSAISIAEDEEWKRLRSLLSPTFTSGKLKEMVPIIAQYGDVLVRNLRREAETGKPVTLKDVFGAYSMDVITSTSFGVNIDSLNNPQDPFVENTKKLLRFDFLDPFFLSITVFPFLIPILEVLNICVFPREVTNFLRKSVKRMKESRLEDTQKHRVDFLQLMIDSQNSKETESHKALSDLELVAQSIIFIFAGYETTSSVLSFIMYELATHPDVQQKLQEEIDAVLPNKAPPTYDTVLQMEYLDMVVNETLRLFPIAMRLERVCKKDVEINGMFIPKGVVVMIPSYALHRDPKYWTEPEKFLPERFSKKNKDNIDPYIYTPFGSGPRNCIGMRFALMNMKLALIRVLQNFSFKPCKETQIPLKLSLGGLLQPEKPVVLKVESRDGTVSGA
Outline: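 20 nM human CYP3A4 with 25 uM Luciferin-PPXE (at KM) in 200 mM KPO4, preincubated 10 min with compound; NADPH regeneration started a 60 min RT reaction. Luciferin detected by luminescence, normalized to 57 uM ketoconazole as full inhibition.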

[5] = target: Cytochrome P450 2D6 (Homo sapiens) (UniProt P10635); assay: qHTS Assay for Inhibitors and Substrates of Cytochrome P450 2D6 (AID 891); note: nearly all actives have a fitted effect of over 60% in size; note: potency is the fitted concentration of half-maximal effect
Sequence of Cytochrome P450 2D6 (Homo sapiens) (P10635 whole entry, looked up): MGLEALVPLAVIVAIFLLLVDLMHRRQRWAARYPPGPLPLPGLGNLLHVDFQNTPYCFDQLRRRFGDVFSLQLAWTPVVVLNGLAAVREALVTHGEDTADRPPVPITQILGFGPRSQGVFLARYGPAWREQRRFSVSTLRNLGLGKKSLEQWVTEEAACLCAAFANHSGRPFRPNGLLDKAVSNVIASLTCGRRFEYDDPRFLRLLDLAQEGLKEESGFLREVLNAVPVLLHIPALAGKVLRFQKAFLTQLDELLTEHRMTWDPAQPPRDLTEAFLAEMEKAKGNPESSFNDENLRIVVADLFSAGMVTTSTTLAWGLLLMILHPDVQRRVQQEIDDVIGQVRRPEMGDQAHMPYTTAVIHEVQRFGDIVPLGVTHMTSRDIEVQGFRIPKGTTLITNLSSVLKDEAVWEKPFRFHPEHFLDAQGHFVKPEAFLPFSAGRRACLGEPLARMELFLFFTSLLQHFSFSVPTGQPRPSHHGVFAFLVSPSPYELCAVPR
Outline: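 Human CYP2D6 (5 nM) with 30 uM Luciferin-ME EGE (at Km) in 100 mM KPO4, compound preincubated 10 min, then NADPH regeneration system for 60 min at room temperature. Luciferin read by luminescence; normalized to 1.43 uM quinidine.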

[6] = Confirmation and Secondary Assay for Modulators of Hemoglobin Beta Chain Splicing at IVS2 654 locus (AID 910);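 note: HeLa cells stably carrying EGFP split by mutant beta-globin IVS2-654 intron; per-well total GFP intensity by laser scanning cytometry after 2-day treatment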
Outline: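 Readout: per-well total peak green fluorescence (488 nm ex, 500–520 nm em) from objects 5–250 µm, reflecting correct splicing of an EGFP-654 reporter. Compounds were applied for 2 days at 37 °C to overnight-plated HeLa EGFP-654 cells; controls were DMSO and 500 nM IVS2-654 PNA.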

[7] = Cellular Toxicity (caspase-3) HepG2 (AID 654);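 note: cells exposed to compound for 16 hours before reading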
Outline: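 HepG2 cells (1500/well) were treated 16 h at 37 °C in complete medium, then caspase 3/7 activity was read by Caspase-Glo luminescence. Data were normalized to DMSO and 100 uM tamoxifen; AC50 came from Hill-equation fits of qHTS concentration-response.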

[8] = Cellular Toxicity (caspase-3) Jurkat (AID 655);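 note: cells exposed to compound for 16 h at 37 °C before reading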; note: potency is the fitted concentration of half-maximal effect
Outline: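 Luminescent caspase-3/7 readout (aminoluciferin substrate cleavage) in human T-cell leukemia Jurkat cells after 16 hr compound exposure. Concentration-response normalized to DMSO and 100 uM tamoxifen; AC50 by standard Hill equation.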

[9] = Cellular Toxicity (caspase-3) HUV-EC-C (AID 656)
Outline: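 Luminescent caspase-3/7 activation (aminoluciferin substrate cleavage) in HUV-EC-C cells after 16 hr compound exposure, 37°C. Signal normalized to DMSO basal and 100 uM tamoxifen as 100%; AC50 from concentration-response fitted with the Hill equation.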

[10] = Cellular Toxicity (caspase-3) SHSY5Y (AID 657)
Outline: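 Luminescent caspase-3/7 readout (aminoluciferin release) in SH-SY5Y cells after 16 h compound exposure in complete medium. Activity scaled between DMSO basal and 10 uM staurosporine as 100%; concentration-response fitted to Hill equation for AC50.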

[11] = Cellular Toxicity (caspase-3) BJ (AID 658)
Outline: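 Readout: Caspase-Glo 3/7 luminescence increase in BJ cells after 16 hr treatment at 37 °C. Staurosporine and tamoxifen served as positive controls; AC50 values came from Hill modelling of data normalized to DMSO and 10 uM staurosporine.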

[12] = Cellular Toxicity (caspase-3) MRC-5 (AID 659)
Outline: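 Concentration-dependent caspase 3/7 activation is measured in human normal lung fibroblasts (MRC-5) following 16-hour treatment. AC50 values come from standard Hill-equation modeling of luminescence normalized to DMSO and 10 uM staurosporine.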

[13] = Cellular Toxicity (caspase-3) Mesangial (AID 660);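 note: cells exposed to compound for 16 h before the caspase read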
Outline: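 Human renal glomerular mesangial cells, 1000/well, 5 h at 37 C before 16 h compound treatment. Caspase-Glo 3/7 luminescence after 20 min; normalized to DMSO and 100 uM tamoxifen, AC50 from Hill fit.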

[14] = Cellular Toxicity (caspase-3) SK-N-SH (AID 661); note: potency is the fitted concentration of half-maximal effect
Outline: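 Human SK-N-SH neuroblastoma cells, 1500/well, were exposed to compounds for 16 hours at 37 °C. Caspase-Glo 3/7 luminescence was normalized to DMSO (basal) and 10 uM staurosporine (100%), and AC50 came from a Hill fit.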

[15] = Cellular Toxicity (caspase-3) H-4-II-E (AID 663);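 note: cells exposed to compound for 16 hr before readout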
Outline: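 Apoptosis induction is scored as increased luminescence from caspase 3/7 substrate cleavage in rat hepatoma H-4-II-E cells exposed to compound for 16 hr. Activity is scaled between DMSO and 100 uM tamoxifen.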

[16] = Cellular Toxicity (caspase-3) N2a (AID 665);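 note: compound exposure lasted 16 h at 37 °C before readout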
Outline: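 Mouse N2a neuroblastoma cells, 1500 per well, treated 16 h at 37 °C in complete medium; caspase-3/7 activity by Caspase-Glo luminescence after 1 h. Normalized to DMSO and 10 uM staurosporine; AC50 from Hill fits.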

[17] = Cellular Toxicity (caspase-3) NIH 3T3 (AID 666)
Outline: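 Mouse NIH 3T3 fibroblasts (1000/well) treated 16 h at 37 C; caspase-3/7 activity measured by Caspase-Glo 3/7 luminescence after 20 min. Normalized to DMSO and 100 uM tamoxifen; AC50 from Hill fits.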

[18] = Cellular Toxicity (caspase-3) Renal Proximal Tubule (AID 667);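 note: cells exposed to compound for 16 hours at 37 °C before detection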
Outline: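 Luminescent caspase 3/7 signal from peptide-aminoluciferin cleavage measures apoptosis in freshly isolated rat kidney proximal tubule cells after 16 h compound exposure. Concentration-response data are normalized to DMSO and 10 uM staurosporine, and AC50 values come from Hill equation fits.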

[19] = target: Cytochrome P450 3A4 (Homo sapiens) (UniProt P08684); assay: qHTS Assay for Activators of Cytochrome P450 3A4 (AID 885); note: nearly all actives have a fitted effect of over 65% in size
Outline: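 Steps: enzyme/substrate mix dispensed; compound added, 10 min RT; NADPH regeneration solution added, 60 min RT; luciferin detection buffer stops reaction; 20 min later luminescence measured.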

Measured: Potency

COC(=O)Nc1nc2ccc(C(=O)c3cccs3)cc2[nH]1
inactive: [1] | [2] | [3] | [4] | [5] | [6]

COc1ccc2c(c1)c(CC(=O)O)c(C)n2C(=O)c1ccc(Cl)cc1
not listed: [3] | [19]
inactive: all other assays above

CN1C(C(=O)Nc2ccccn2)=C(O)c2ccccc2S1(=O)=O
inactive: [1] | [2] | [19] | [5] | [6]
active: [3] 3.98 µM

N[C@@H](Cc1c[nH]c2ccc(O)cc12)C(=O)O
not listed: [4] | [6]
inactive: all other assays above

CN(Cc1cnc2nc(N)nc(N)c2n1)c1ccc(C(=O)N[C@@H](CCC(=O)O)C(=O)O)cc1
inactive: [1] | [2] | [4]

NC(=O)OCC(COC(N)=O)c1ccccc1
inactive: [1] | [2] | [3]
inactive and 794 nM (active): [5]

CC(C)C(=O)Nc1ccc([N+](=O)[O-])c(C(F)(F)F)c1
not listed: [3] | [4]
inactive: all other assays above

COc1nc(C)nc(Cl)c1NC1=NCCN1
inactive: [1] | [2] | [4]

O=c1c(-c2ccc(O)cc2)coc2cc(O)cc(O)c12
not listed: [4] | [10]
inactive: all other assays above

NCCS(=O)(=O)O
not listed: [3] | [4] | [5] | [6] | [19]
inactive: all other assays above

Clc1ccc2c(c1)C(N1CCNCC1)=Nc1ccccc1O2
inactive: [1] | [2] | [3] | [19] | [6]

Nc1nc2c(ncn2COC(CO)CO)c(=O)[nH]1
inactive: [1] | [2]

COc1cc2c(c(OC)c1OC)-c1ccc(OC)c(=O)cc1[C@@H](NC(C)=O)CC2
active: [8] 3.98 nM and 3.16 nM | [14] 200 nM and 251 nM
not listed: [3] | [4] | [5] | [6] | [19]
inactive: all other assays above

Clc1ccccc1C(c1ccccc1)(c1ccccc1)n1ccnc1
active: [3] 1 µM and 316 nM | [5] 10 µM
inactive: [1] | [2] | [19] | [6]

CC[N+](CC)(CC)CCOc1cccc(OCC[N+](CC)(CC)CC)c1OCC[N+](CC)(CC)CC
inactive: [1] | [2]

CN1CCC(=C2c3ccccc3CC(=O)c3sccc32)CC1
inactive: [1] | [2] | [4] | [6]
active: [5] 7.94 µM and 3.16 µM and 5.01 µM

Cc1cnc(C(=O)NCCc2ccc(S(=O)(=O)NC(=O)NC3CCCCC3)cc2)cn1
inactive: [1] | [2]

NS(=O)(=O)c1cc2c(cc1Cl)NCNS2(=O)=O
not listed: [3] | [4] | [5] | [19]
inactive: all other assays above

CCOC(=O)C(C)(C)Oc1ccc(Cl)cc1
inactive: [1] | [2]

O=C1N(c2ccccc2)c2ccccc2C1(Cc1ccncc1)Cc1ccncc1
active: [3] 3.98 µM and 7.94 µM
inactive: [1] | [2] | [5]

COc1ccc2[nH]cc(CCNC(C)=O)c2c1
not listed: [3] | [4] | [5] | [19]
inactive: all other assays above

O=c1[nH]cc(F)c(=O)[nH]1
not listed: [6] | [19]
inactive: all other assays above
